Here are results for 10 compounds from PubChem BioAssay (Tox21).

Structures are written as SMILES. Inconclusive results are not listed. Calls of active or inactive are those of the source. Unless noted, the call rests on the fitted dose curve; in most records, active means well fitted curve in the direction sought with a large enough effect in the repeat runs; inconclusive means weak or mixed curves; inactive means no such curve, though single readings can be large; an effect the other way counts as inactive or inconclusive.

Test [1] in a line: qHTS assay to identify small molecule antagonists of the peroxisome proliferator-activated receptor delta (PPARd) signaling pathway - cell viability counter screen (AID 743213). Further: nearly all actives have a fitted effect of over 50% in size. Further: potency means the concentration at half of the fitted maximal effect. In outline: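 Same-well viability: cells pre-incubated 5 h, dosed with compound plus 300 nM L165041, kept 17 h at 37 C, FRET substrate 2 h RT, then CellTiter-Glo 30 min RT and luminescence.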
Background: Quantitative high-throughput screening tests each substance at several concentrations.

The nature of test [2]: qHTS assay to identify small molecule agonists of the farnesoid-X-receptor (FXR) signaling pathway - cell viability counter screen (AID 743218). Further: nearly all actives have a fitted effect of over 45% in size. Further: potency means the concentration at half of the fitted maximal effect. In outline:
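After 16 h at 37 C with test compounds, FXR-bla HEK 293T cells were given LiveBLAzer B/G substrate for 2 h at RT and then CellTiter-Glo; luminescence was taken after 30 min.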

Test [3] can be described thus: qHTS assay to identify small molecule antagonists of the farnesoid-X-receptor (FXR) signaling pathway - cell viability counter screen (AID 743221; active means well fitted cell-killing curve with a large enough effect in the repeat runs, not every such curve was filed as active; further: nearly all actives have a fitted effect of over 50% in size; further: potency means the concentration at half of the fitted maximal effect). The procedure, abridged:
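Multiplexed counter screen: viability of FXR-bla HEK 293T cells under agonist stimulation by chenodeoxycholic acid (50 uM, final) and test compound for 16 h at 37 C, measured by CellTiter-Glo luminescence in the reporter wells.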

Test [4] can be described thus: qHTS assay to identify small molecule agonists of the vitamin D receptor (VDR) signaling pathway - cell viability counter screen (AID 743224). Further: nearly all actives have a fitted effect of over 50% in size. Further: potency means the concentration at half of the fitted maximal effect. The procedure, abridged:
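Here cell health was gauged by luminescent ATP detection (CellTiter-Glo, 30 min RT) in VDR-bla cells that had been incubated with test compounds for 16 h at 37C and 5% CO2.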

Test [5] is described as follows: qHTS assay to identify small molecule antagonists of the vitamin D receptor (VDR) signaling pathway - cell viability counter screen (AID 743225). Further: nearly all actives have a fitted effect of over 50% in size. Further: potency means the concentration at half of the fitted maximal effect. The procedure, abridged: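 HEK293T VDR-bla; cpd + 1a,25-(OH)2D3 3 nM final, 16 h 37C/5% CO2; B/G FRET substrate 2 h RT; then CellTiter-Glo 30 min RT, luminescence.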
A short description of test [6]: qHTS assay to identify small molecule agonists of the NFkB signaling pathway - cell viability counter screen (AID 1159515; calls by dose curve; further: nearly all actives have a fitted effect of over 55% in size; further: potency means the concentration at half of the fitted maximal effect). In outline: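 5 hr compound treatment of NFkB-bla ME-180 cells (2,000/well, seeded overnight beforehand), followed by reporter substrate for 1.5 hr. CellTiter-Glo added afterward; luminescence after 30 min RT.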
Test [7] is described as follows: qHTS assay to identify small molecule agonists of the endoplasmic reticulum stress response signaling pathway - cell viability counter screen (AID 1159517; calls by dose curve; further: nearly all actives have a fitted effect of over 50% in size; further: potency means the concentration at half of the fitted maximal effect). In outline: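 Luminescence readout: CellTiter-Glo, 30 min RT, same wells as the ESRE-bla reporter read. HeLa ESRE-bla, 1,500 cells/well, o/n 37 C; cpd 5 hr 37 C/5% CO2.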
Test [8] is described as follows: qHTS assay to identify small molecule antagonists of the retinoid-related orphan receptor gamma (ROR-gamma) signaling pathway - cell viability counter screen (AID 1159520). Further: nearly all actives have a fitted effect of over 50% in size. Further: potency means the concentration at half of the fitted maximal effect. The procedure, abridged:
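Tet-on ROR gamma CHO cells (1,000/well) were plated 4 hr, given compounds in DMSO for 2 hr at 37 C, then induced with 1 uM final doxycycline for 16 hr. Viability was read as ATP by CellTiter-Glo luminescence after 30 min.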

Test [9] in a line: qHTS assay to identify small molecule agonists of the AP-1 signaling pathway - cell viability counter screen (AID 1159525; calls by dose curve; further: nearly all actives have a fitted effect of over 55% in size; further: potency means the concentration at half of the fitted maximal effect). In outline: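 ME-180 AP-1-bla, 2500 cells/well, Opti-MEM + 0.5% dialyzed FBS; overnight 37 °C; cpd 15-pt titration, 5 h 37 °C; CellTiter-Glo 30 min RT; luminescence read; normalised to TOAB and DMSO controls.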
Test [10] in a line: qHTS assay to identify small molecule agonists of the RXR signaling pathway - cell viability counter screen (AID 1159529). Further: nearly all actives have a fitted effect of over 50% in size. Further: potency means the concentration at half of the fitted maximal effect. The procedure, abridged: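 Steps: seed RXR-alpha-UAS-bla HEK 293T cells in assay medium containing 2% charcoal-stripped FBS; incubate 5 hr; add compounds in DMSO; incubate 16 hr at 37 C; after the bla read, add CellTiter-Glo and read luminescence at 30 min.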

For test [11], the target named is Bile acid receptor (Homo sapiens) (UniProt Q96RI1). Description: qHTS assay to identify small molecule antagonists of the farnesoid-X-receptor (FXR) signaling pathway (AID 743217; active means well fitted inhibition curve with a large enough effect in the signal ratio in the repeat runs, not every such curve was filed as active; the % refers to the signal ratio). In outline:
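In this cell-based antagonist screen, inhibition of CDCA-driven (50 uM final) UAS-beta-lactamase expression in HEK 293T cells was measured by FRET fluorescence following 16 h compound exposure at 37 °C.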

Test [12] shares this target. As to the kind of experiment: qHTS assay to identify small molecule agonists of the farnesoid-X-receptor (FXR) signaling pathway (AID 743220; active means well fitted activation curve with a large enough effect in the signal ratio in the repeat runs, not every such curve was filed as active; the % refers to the signal ratio; further: potency means the concentration at half of the fitted maximal effect). The procedure, abridged: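 Beta-lactamase reporter under UAS control in GeneBLAzer FXR HEK 293T cells (5000/well) measured with LiveBLAzer FRET substrate after 2 h at room temperature. Compound exposure lasted 16 h at 37C.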

The target of test [13] is Vitamin D3 receptor (Homo sapiens) (UniProt P11473). Description: qHTS assay to identify small molecule agonists of the vitamin D receptor (VDR) signaling pathway (AID 743222; calls by dose curve). The procedure, abridged: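 VDR-bla cells were seeded, left 4 h, treated with compounds in DMSO for 16 h, incubated 2 h at RT with B/G FRET substrate, and read for fluorescence.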
Test [14] has the same target. As to the kind of experiment: qHTS assay to identify small molecule antagonists of the vitamin D receptor (VDR) signaling pathway (AID 743223; active means well fitted inhibition curve with a large enough effect in the signal ratio in the repeat runs, not every such curve was filed as active; the % refers to the signal ratio). In outline:
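Cells carrying a VDR-driven beta-lactamase reporter (VDR-bla) were co-treated with compound and 3 nM final 1alpha,25-dihydroxyvitamin D3 for 16 h at 37C; reporter activity was measured as FRET substrate fluorescence after 2 h at room temperature.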

Test [15] deals with Nuclear receptor ROR-gamma (Homo sapiens) (UniProt P51449). Description: qHTS assay to identify small molecule antagonists of the retinoid-related orphan receptor gamma (ROR-gamma) signaling pathway (AID 1159521; further: nearly all actives have a fitted effect of over 50% in size; further: potency means the concentration at half of the fitted maximal effect). In outline:
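Cells were plated, rested 4 h at 37 C, exposed to compounds for 2 h, then given 1 uM final doxycycline hyclate to induce RORγ expression. After 16 h, ONE-Glo luminescence from the ROR response element reporter was measured.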

The target of test [16] is Peroxisome proliferator-activated receptor delta (Homo sapiens) (UniProt Q03181). As to the kind of experiment: qHTS assay to identify small molecule antagonists of the peroxisome proliferator-activated receptor delta (PPARd) signaling pathway (AID 743215; active means well fitted inhibition curve with a large enough effect in the signal ratio in the repeat runs, not every such curve was filed as active; the % refers to the signal ratio;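 further: cells stimulated with agonist L165041 at 300 nM final during compound exposure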; further: potency means the concentration at half of the fitted maximal effect). The procedure, abridged: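 With L165041 present at 300 nM final, compounds were incubated 17 h at 37 C on PPARd UAS-bla HEK293H cells. A FRET-based beta-lactamase substrate was then applied for 2 h at room temperature and fluorescence intensity recorded.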

Test [17] can be described thus: qHTS assay to identify small molecule agonists of the AP-1 signaling pathway (AID 1159526; calls by dose curve).
Test [18] has as its target Peroxisome proliferator-activated receptor delta (Homo sapiens) (UniProt Q03181). Description: qHTS assay to identify small molecule agonists of the peroxisome proliferator-activated receptor delta (PPARd) signaling pathway (AID 743212; calls by dose curve; further: potency means the concentration at half of the fitted maximal effect). The procedure, abridged: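 GeneBLAzer PPARd UAS-bla HEK293H cells (beta-lactamase reporter under UAS control), plated and rested 5 h at 37 C, then exposed to compounds in DMSO at 37 C; LiveBLAzer B/G FRET substrate added, 2 h room temperature, fluorescence read.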

Chain of Bile acid receptor (Homo sapiens) (Q96RI1 whole entry, looked up): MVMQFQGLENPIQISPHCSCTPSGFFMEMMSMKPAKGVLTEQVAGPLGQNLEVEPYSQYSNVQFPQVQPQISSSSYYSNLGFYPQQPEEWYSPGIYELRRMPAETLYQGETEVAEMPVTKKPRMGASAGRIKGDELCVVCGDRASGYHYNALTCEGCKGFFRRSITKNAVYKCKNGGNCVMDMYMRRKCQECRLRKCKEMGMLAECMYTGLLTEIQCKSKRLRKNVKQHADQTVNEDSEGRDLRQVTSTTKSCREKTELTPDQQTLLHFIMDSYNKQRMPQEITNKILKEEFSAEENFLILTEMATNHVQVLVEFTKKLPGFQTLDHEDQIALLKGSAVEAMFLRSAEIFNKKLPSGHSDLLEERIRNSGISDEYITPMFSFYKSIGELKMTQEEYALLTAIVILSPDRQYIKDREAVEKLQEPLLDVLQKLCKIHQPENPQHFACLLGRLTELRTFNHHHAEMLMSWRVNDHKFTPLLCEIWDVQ
Chain of Peroxisome proliferator-activated receptor delta (Homo sapiens) (Q03181 whole entry, looked up): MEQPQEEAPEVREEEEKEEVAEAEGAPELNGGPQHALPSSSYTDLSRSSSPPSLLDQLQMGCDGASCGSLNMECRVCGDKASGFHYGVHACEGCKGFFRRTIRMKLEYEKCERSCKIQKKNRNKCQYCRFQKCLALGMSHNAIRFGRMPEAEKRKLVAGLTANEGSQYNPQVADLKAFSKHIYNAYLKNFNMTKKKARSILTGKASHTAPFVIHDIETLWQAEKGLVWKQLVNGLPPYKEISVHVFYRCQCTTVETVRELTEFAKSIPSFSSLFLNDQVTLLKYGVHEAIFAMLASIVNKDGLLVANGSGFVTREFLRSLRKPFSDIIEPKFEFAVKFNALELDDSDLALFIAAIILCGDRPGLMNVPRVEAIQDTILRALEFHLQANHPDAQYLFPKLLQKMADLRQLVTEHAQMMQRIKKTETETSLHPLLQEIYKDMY
Chain of Vitamin D3 receptor (Homo sapiens) (P11473 whole entry, looked up): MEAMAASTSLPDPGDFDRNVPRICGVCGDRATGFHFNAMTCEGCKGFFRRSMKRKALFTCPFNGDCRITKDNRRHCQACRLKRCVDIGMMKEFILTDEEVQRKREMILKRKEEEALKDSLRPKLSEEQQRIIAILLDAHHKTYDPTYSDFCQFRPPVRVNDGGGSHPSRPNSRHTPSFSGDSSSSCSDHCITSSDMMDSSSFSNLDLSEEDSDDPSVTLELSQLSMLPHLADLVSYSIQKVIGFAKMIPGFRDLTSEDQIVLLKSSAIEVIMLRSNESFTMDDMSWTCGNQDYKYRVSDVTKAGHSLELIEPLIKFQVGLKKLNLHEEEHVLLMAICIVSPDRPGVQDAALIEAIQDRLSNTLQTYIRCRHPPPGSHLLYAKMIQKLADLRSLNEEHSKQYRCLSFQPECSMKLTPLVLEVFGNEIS

Regarding `O=[N+]([O-])c1cc([N+](=O)[O-])c2ccc(S(=O)(=O)O)cc2c1O`, the Potency result in test [1], in test [2], in [3], in test [4], in [5] and in test [6] was “inactive” in each case. In addition, the Potency entry in test [7], in test [8], in test [9] and in test [10] was “inactive” in each case.
On to `CCCCCCCCOc1ccccc1C(=O)Nc1ccc(C(=O)OCC[N+](C)(CC)CC)cc1`, for which the Potency entry in [11], in test [2], in [12], in test [13], in [14] and in test [4] was “inactive” throughout. Also, the Potency result in test [7] and in test [15] was “inactive” each time. The Potency in [6] was 12 µM (active); in test [9], 26.8 µM (active); in test [10], 10.7 µM (active).
In the case of `C[C@@H]1C[C@H]2[C@@H]3CCC4=CC(=O)C=C[C@]4(C)[C@@]3(Cl)[C@@H](O)C[C@]2(C)[C@@]1(OC(=O)c1ccco1)C(=O)CCl`, the Potency result in [16], in test [3], in test [13], in [6], in test [7] and in test [9] was “inactive” throughout. For the same compound, the Potency result in test [17] was “inactive”. In test [15], the Potency was 11.9 µM (active).
With `Nc1c2ccccc2nc2ccccc12`, the Potency in [18] is 26.6 µM (active); in test [12] it was 9.44 µM (active). The Potency entry in [1], in test [2], in test [3], in test [4], in [6] and in test [7] was “inactive” in each case. For the same compound, the Potency entry in test [15], in [9] and in [17] was “inactive” in each case.
For the compound `CC/C(=C(\c1ccc(O)cc1)c1ccc(OCCN(C)C)cc1)c1ccccc1`, the Potency in test [1] was 21.9 µM (active); in test [3], 24.6 µM (active); in [4] it was 17.4 µM (active); in test [5] it was 19.5 µM (active); in [6] it was 49.1 µM (active); in test [7], 61.8 µM (active). Also, the Potency in test [8] is 34.4 µM (active); in test [9], 27.6 µM (active); in test [10], 21.9 µM (active).
In the case of `NNc1nc(-c2ccc(N)cc2)cs1`, the Potency result in test [18], in [1], in test [16], in [11], in test [12] and in test [3] was “inactive” throughout. For the same compound, the Potency entry in test [13], in test [14], in [4], in test [5], in [6] and in [7] was “inactive” throughout. For the same compound, the Potency entry in test [8] and in test [9] was “inactive” throughout. The Potency in [2] was 6.92 µM (active).
As to `NC(=O)N1C(=O)C(C(=O)c2cc(Cl)cs2)c2cc(F)c(Cl)cc21` (stereo unspecified), the Potency in test [1] is 15.5 µM (active); in test [16], 13.8 µM (active); in [3] it was 24.5 µM (active); in [4] it was 21.9 µM (active); in test [15], 19.3 µM (active); in [10], 49 µM (active). Besides, the Potency result in test [6], in test [7] and in test [9] was “inactive” in each case.
Turning to `Cn1cc(C(=O)[C@@H]2CCc3nc[nH]c3C2)c2ccccc21`, the Potency result in test [18], in [11], in [12], in [3], in test [13] and in test [4] was “inactive” each time. Further, the Potency entry in test [6], in test [7], in test [8] and in [9] was “inactive” throughout.
Regarding `CCCCCCCCCCn1cc[n+](CCCCCCCCCC)c1C`, the Potency in test [1] is 13.8 µM (active); in test [2] it was 39 µM (active); in test [3], 34.7 µM (active); in [4], 15.5 µM (active); in test [5], 6.93 µM (active); in test [6] it was 55 µM (active). Moreover, the Potency is 34.7 µM (active) in test [7], 19.4 µM (active) in [8], 39 µM (active) in test [9] and 6.93 µM (active) in [10].
In the case of `Fc1ccc(C(c2ccc(F)cc2)N2CCN(C/C=C/c3ccccc3)CC2)cc1`, the Potency entry in [2], in [12], in test [6], in test [7], in [9] and in [17] was “inactive” throughout. The Potency in test [4] is 29.8 µM (active); in test [15] it was 23.7 µM (active).
